PubChem BioAssay (EPA / NIEHS)
Records with an inconclusive call do not appear. The source made the active and inactive calls. The calls were made as follows: active = hit-call score of the fitted dose curve at least 0.9, where 1 is the maximum; inconclusive = response in the unintended direction; inactive = score below 0.9.

Biological target: human Ephrin type-B Receptor 1 (EphB1), EPHB1 (gene 2047) (UniProt P54762)
Experiment: NVS_ENZ_hEphB1: NovaScreen (NVS) Enzymatic Assay for human Ephrin type-B Receptor 1 (EphB1) (AID 2283154)
Experimental: NVS_ENZ_hEphB1 is a biochemical, single-readout assay that uses extracted gene-proteins in a cell-free assay. Measurements were taken 1 hour after chemical dosing in a 384-well plate.NVS_ENZ_hEphB1 is one of one assay component(s) measured or calculated from the NVS_ENZ_hEphB1 assay. It is designed to make measurements of enzyme activity, a form of enzyme reporter, as detected with fluorescence intensity signals by Fluorescence and electrophoretic mobility shift technology.Data from the assay component NVS_ENZ_hEphB1 was analyzed into 1 assay endpoint. This assay endpoint, NVS_ENZ_hEphB1, was analyzed in the positive analysis fitting direction relative to DMSO as the negative control and baseline of activity. Using a type of enzyme reporter, loss-of-signal activity can be used to understand changes in the enzymatic activity as they relate to the gene EPHB1. Furthermore, this assay endpoint can be referred to as a primary readout, because this assay has produced multiple assay endpoints where this one serves a enzymatic activity function. To generalize the intended target to other relatable targets, this assay endpoint is annotated to the kinase intended target family, where the subfamily is receptor tyrosine kinase.
Binding assays used specific radioligands (tritiated, iodinated) with non-radioactive competitive displacement ligands in agonist or antagonist protocols (as indicated) and various reference compounds and inhibitors to titrate specific binding to receptors and transporters. Most enzyme assays (CYPs, kinases, phosphatases, proteases, HDACs) used recombinant protein and specific substrates (fluorescence mostly, some colorimetric and radioactive) and inhibitors, followed by a biochemical separation of substrate and product. All assays for the biochemical HTS were initially run in duplicate at a single concentration (10 uM for CYP450 assays and 25 uM for all others). […] Each assay was run with positive and negative controls, and concurrent controls on every plate. The follow-up (secondary) screen tested active chemical-pairs in concentration series, as well as a few additional assays not tested in the primary screen, some selected negative inactives, and several cases re-run in the concentration series for confirmatory purposes.

Sequence of human Ephrin type-B Receptor 1 (EphB1), EPHB1 (gene 2047) (P54762 whole entry, looked up): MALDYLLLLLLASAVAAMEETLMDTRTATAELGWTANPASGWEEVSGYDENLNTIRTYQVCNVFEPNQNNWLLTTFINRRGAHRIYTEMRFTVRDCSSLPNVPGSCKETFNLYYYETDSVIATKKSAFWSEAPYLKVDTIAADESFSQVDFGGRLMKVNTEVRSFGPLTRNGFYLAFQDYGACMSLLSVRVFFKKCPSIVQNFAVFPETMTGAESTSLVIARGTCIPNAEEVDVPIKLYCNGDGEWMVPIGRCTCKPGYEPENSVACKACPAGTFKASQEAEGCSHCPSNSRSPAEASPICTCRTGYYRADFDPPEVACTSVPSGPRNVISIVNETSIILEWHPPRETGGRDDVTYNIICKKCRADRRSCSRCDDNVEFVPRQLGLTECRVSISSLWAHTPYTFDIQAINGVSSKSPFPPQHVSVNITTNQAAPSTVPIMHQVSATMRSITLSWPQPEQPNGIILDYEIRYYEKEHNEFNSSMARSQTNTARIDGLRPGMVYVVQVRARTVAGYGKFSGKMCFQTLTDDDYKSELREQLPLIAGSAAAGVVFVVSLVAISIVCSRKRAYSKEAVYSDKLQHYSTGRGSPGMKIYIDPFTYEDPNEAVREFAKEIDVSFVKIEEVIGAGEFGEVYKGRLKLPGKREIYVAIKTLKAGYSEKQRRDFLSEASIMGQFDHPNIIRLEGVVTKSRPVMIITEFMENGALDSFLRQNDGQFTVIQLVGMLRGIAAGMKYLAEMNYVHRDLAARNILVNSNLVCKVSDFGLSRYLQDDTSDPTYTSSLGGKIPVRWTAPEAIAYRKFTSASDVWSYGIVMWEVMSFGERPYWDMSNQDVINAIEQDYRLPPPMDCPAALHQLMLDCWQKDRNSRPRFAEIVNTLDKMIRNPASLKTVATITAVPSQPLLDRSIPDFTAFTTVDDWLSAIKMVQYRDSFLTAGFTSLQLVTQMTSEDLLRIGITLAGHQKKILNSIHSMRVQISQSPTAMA

| Compound | outcome |
| --- | --- |
| Cc1ccc(N=CN(C)C=Nc2ccc(C)cc2C)c(C)c1 | inactive |
| CCOC(=O)C(C)OC(=O)c1cc(Oc2ccc(C(F)(F)F)cc2Cl)ccc1[N+](=O)[O-] (stereo not given) | inactive |
| Cc1c(COC(=O)[C@@H]2[C@H](/C=C(\Cl)C(F)(F)F)C2(C)C)cccc1-c1ccccc1 | inactive |
| CNC(=O)N(C)c1nnc(C(C)(C)C)s1 | inactive |
| CN=C=S | inactive |
| Cc1nc(N(C)C)nc(OC(=O)N(C)C)c1C | inactive |
| CC1(C)C(C=C(Cl)Cl)C1C(=O)OC(C#N)c1cccc(Oc2ccccc2)c1 (stereo not given) | inactive |
| CN/C(=N\[N+](=O)[O-])NCc1cnc(Cl)s1 | inactive |
| Clc1nc(Cl)nc(Nc2ccccc2Cl)n1 | inactive |
| CC1(C)C(C(=O)OC(C#N)c2cccc(Oc3ccccc3)c2)C1(C)C (stereo not given) | inactive |
| O=C(Nc1ccccc1-c1ccc(Cl)cc1)c1cccnc1Cl | inactive |
| CCOP(=O)(OCC)Oc1nc(Cl)c(Cl)cc1Cl | inactive |
| COC(=O)N(C(=O)N1CO[C@@]2(C(=O)OC)Cc3cc(Cl)ccc3C2=N1)c1ccc(OC(F)(F)F)cc1 | inactive |
| Nc1c(Cl)c(F)nc(OCC(=O)O)c1Cl | inactive |
| C=CCOC(=O)C(C)(C)OC(=O)c1cc(-n2c(=O)cc(C(F)(F)F)n(C)c2=O)ccc1Cl | inactive |
